Screening results (PubChem BioAssay)
In the library only some 31% were active in any assay of this set; here they are far more common.
CYP2C9 inhib: blockers of cytochrome P450 2C9 activity – biochemical, luminescence, ADME assay, primary screen. inhibition, % at 5 µM. 96,000 compounds, 20% hits. AID 777, 2007. P11712. CYP2C9 Supersomes, luciferin-H conversion;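 active = blocking of liver enzyme CYP2C9 beyond about 50% at 5 µM, limit read from the data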
Target sequence (P11712 whole entry, looked up): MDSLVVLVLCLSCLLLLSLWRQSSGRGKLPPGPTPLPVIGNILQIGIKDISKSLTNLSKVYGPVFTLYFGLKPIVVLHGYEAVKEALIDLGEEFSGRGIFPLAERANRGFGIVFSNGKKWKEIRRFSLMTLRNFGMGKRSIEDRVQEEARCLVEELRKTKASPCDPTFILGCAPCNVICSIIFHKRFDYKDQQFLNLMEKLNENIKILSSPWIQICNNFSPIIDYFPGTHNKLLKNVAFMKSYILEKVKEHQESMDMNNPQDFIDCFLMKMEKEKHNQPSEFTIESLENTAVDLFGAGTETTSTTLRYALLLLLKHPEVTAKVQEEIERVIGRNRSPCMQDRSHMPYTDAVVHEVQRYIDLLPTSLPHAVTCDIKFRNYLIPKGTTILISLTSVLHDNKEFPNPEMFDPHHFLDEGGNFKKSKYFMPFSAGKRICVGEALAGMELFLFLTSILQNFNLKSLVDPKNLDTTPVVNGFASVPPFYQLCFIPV
CYP2C9 act: human CYP2C9 activators, primary screen, biochemical, luminescence. AID 1024, 2008. 96,000 compounds, 1.4% hits. activation factor at 5 µM. recombinant CYP2C9, luciferin-H conversion; stronger effect = higher value; factor 1 = untreated enzyme, 0 = blocked;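 active = activation factor of 2 or more for CYP2C9 at a 5 µM dose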;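 note: 0 = sulfaphenazole-blocked wells and 1 = vehicle-only wells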
CYP2C19 inhib: blockers of cytochrome P450 2C19 activity – biochemical, luminescence, ADME assay, primary screen; P33261; CYP2C19 Supersomes, luciferin-H EGE luminescence, 30 min; inhibition, % at 5 µM; 96,000 compounds, 21% hits; AID 778, 2007;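 active = CYP2C19 inhibition above a set limit at 5 µM in the primary screen, cut at about 50% in these data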;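 note: plate controls were negative control wells for no effect and 2.5 mM tranylcypromine positive control for full effect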
CYP2C19 activ: human CYP2C19 activators, primary screen, biochemical, luminescence; 96,000 tested, under 10 active; activation factor at 5 µM; recombinant CYP2C19, luciferin-H EGE luminescence; stronger effect = higher value; 0 = fully inhibited enzyme, 1 = untreated enzyme; Cytochrome P450 2C19 (Homo sapiens), P33261; AID 1025, 2008;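 active = activation factor of at least 2 at 5 µM in the primary screen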;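 note: 0 = wells with 2.5 mM tranylcypromine and 1 = vehicle-only wells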
* hit, by the source's call.

Screening CC(=O)Nc1ccc(S(=O)(=O)N2CCN(c3cccc(C)c3C)CC2)cc1 returned CYP2C9 inhib 75*, CYP2C9 act 0.2, CYP2C19 inhib 40 and CYP2C19 activ 0.6.
C=CCNC(=O)c1ccccc1NC(=O)c1ccc(Cl)c(S(=O)(=O)Nc2ccccc2)c1 was read as CYP2C9 inhib 62*, CYP2C9 act 0.4, CYP2C19 inhib 62* and CYP2C19 activ 0.4.
Screening O=C(COc1ccc(Cl)cc1Cl)NCCCn1ccnc1 returned CYP2C9 inhib 97*, CYP2C9 act 0, CYP2C19 inhib 100* and CYP2C19 activ 0.
`Cc1ccc(S(=O)(=O)N(Cc2ccccc2)c2ccccc2C(=O)NCc2ccco2)cc1` gave CYP2C9 inhib 99*, CYP2C9 act 0, CYP2C19 inhib 48 and CYP2C19 activ 0.5.
`CN(Cc1ccccc1)C(=O)COC(=O)c1cc(-c2ccc(Cl)s2)nc2ccccc12` gave CYP2C9 inhib 88*, CYP2C9 act 0.1, CYP2C19 inhib 56* and CYP2C19 activ 0.4.
For CCOc1ccc(C(=O)N/N=C(\c2ccccc2)c2ccccn2)cc1 the results were CYP2C9 inhib -13, CYP2C9 act 1.1, CYP2C19 inhib 26 and CYP2C19 activ 0.7.
For O=C(c1nn(Cc2ccccc2)c(=O)c2ccccc12)N1CCN(C/C=C/c2ccccc2)CC1 the results were CYP2C9 inhib 82*, CYP2C9 act 0.2, CYP2C19 inhib 41 and CYP2C19 activ 0.6.
`COc1ccc(OCC(=O)Nc2ccc(S(=O)(=O)N3CCCCCC3)cc2)cc1` gave CYP2C9 inhib 86*, CYP2C9 act 0.1, CYP2C19 inhib 30 and CYP2C19 activ 0.7.
For O=C(NCc1ccco1)C1(c2ccccc2)CCCC1 the results were CYP2C9 inhib 35, CYP2C9 act 0.6, CYP2C19 inhib 57* and CYP2C19 activ 0.4.
For Cc1cc(C)n2nc(-c3cnn(C)c3C(F)(F)F)c(Cl)c2n1 the results were CYP2C9 inhib 28, CYP2C9 act 0.7, CYP2C19 inhib 30 and CYP2C19 activ 0.7.
For COc1cc(CNC2CCC(C)C2)cc(OC)c1 (configuration not stated) the results were CYP2C9 inhib -13, CYP2C9 act 1.1, CYP2C19 inhib 62* and CYP2C19 activ 0.4.
Screening COc1cc(OC)cc(C(=O)N2CCN(Cc3cccc(F)c3)CC2)c1 returned CYP2C9 inhib -32, CYP2C9 act 1.3, CYP2C19 inhib 98* and CYP2C19 activ 0.
Screening CCOC(=O)c1sc(C)c(C(=O)NCC(C)(C)CN(C)C)c1N returned CYP2C9 inhib -3, CYP2C9 act 1, CYP2C19 inhib -3 and CYP2C19 activ 1.
Screening COc1cccc(CNC(=O)CSCc2cnn(-c3ccccc3)c2-n2cccc2)c1OC returned CYP2C9 inhib 97*, CYP2C9 act 0, CYP2C19 inhib 94* and CYP2C19 activ 0.1.
Screening COc1ccc(C2C(C#N)=C(N)OC(C(C)(C)C)=C2C#N)cc1OC (configuration not stated) returned CYP2C9 inhib 90*, CYP2C9 act 0.1, CYP2C19 inhib 61* and CYP2C19 activ 0.4.
For Cc1cc(C)n(-c2ccc(C(=O)OCc3nnc(-c4ccccc4)o3)cc2)n1 the results were CYP2C9 inhib 2, CYP2C9 act 1, CYP2C19 inhib 7 and CYP2C19 activ 0.9.
Screening CCn1cnc2c1c(=O)n(CC(=O)Nc1ccc3c(c1)OC(F)(F)O3)c(=O)n2Cc1ccccc1 returned CYP2C9 inhib 25, CYP2C9 act 0.7, CYP2C19 inhib 2 and CYP2C19 activ 1.
For CCc1ccccc1NC(=O)CSc1nnc([C@H](CCSC)NC(=O)OC(C)(C)C)o1 the results were CYP2C9 inhib 65*, CYP2C9 act 0.4, CYP2C19 inhib 51* and CYP2C19 activ 0.5.
Screening O=S(=O)(N1CCCCC1)N1CCN(c2ccccc2F)CC1 returned CYP2C9 inhib -26, CYP2C9 act 1.3, CYP2C19 inhib 11 and CYP2C19 activ 0.9.
N#Cc1nc(-c2ccc(Cl)cc2)oc1NCc1cccc2c1OCO2 was read as CYP2C9 inhib 94*, CYP2C9 act 0.1, CYP2C19 inhib 34 and CYP2C19 activ 0.7.
For CCOc1ccc(Nc2c3c(nc4ncnn24)CC(C)CC3)cc1 (configuration not stated) the results were CYP2C9 inhib 37, CYP2C9 act 0.6, CYP2C19 inhib 52* and CYP2C19 activ 0.5.
Screening O=C(CSc1ncc(-c2ccc(F)cc2)[nH]1)Nc1cccc(O)c1 returned CYP2C9 inhib 10, CYP2C9 act 0.9, CYP2C19 inhib 51* and CYP2C19 activ 0.5.
For COC(CNC(=O)c1cccc2c1C(=O)N(Cc1cccnc1)C2)OC the results were CYP2C9 inhib 1, CYP2C9 act 1, CYP2C19 inhib 50* and CYP2C19 activ 0.5.
`COc1cc(OC)c(-c2nnc(-c3ccc(OC)c(OC)c3OC)o2)cc1OC` gave CYP2C9 inhib -40, CYP2C9 act 1.4, CYP2C19 inhib 27 and CYP2C19 activ 0.7.
O=C(CSc1nnc(COc2ccccc2)n1Cc1ccco1)c1ccc(F)cc1 was read as CYP2C9 inhib 25, CYP2C9 act 0.8, CYP2C19 inhib 7 and CYP2C19 activ 0.9.
COc1ccc(-n2c(C)cc(C=O)c2C)cc1Cl was read as CYP2C9 inhib 16, CYP2C9 act 0.8, CYP2C19 inhib 59* and CYP2C19 activ 0.4.
For COC(=O)C1=C(N)n2c(s/c(=C\c3cccnc3)c2=O)=C(C(=O)OC)C1c1cccnc1 (configuration not stated) the results were CYP2C9 inhib 50, CYP2C9 act 0.5, CYP2C19 inhib 70* and CYP2C19 activ 0.3.
For O=S(=O)(c1cccc(F)c1)N1CCN(Cc2ccc3c(c2)OCO3)CC1 the results were CYP2C9 inhib 86*, CYP2C9 act 0.1, CYP2C19 inhib 91* and CYP2C19 activ 0.1.
CCCCN(CC)C(=O)Cc1c(C(=O)O)[nH]c2ccc(Cl)cc12 was read as CYP2C9 inhib 95*, CYP2C9 act 0, CYP2C19 inhib 96* and CYP2C19 activ 0.
Screening CCN(Cc1ccccc1)C(=O)CC1Oc2ccccc2NC1=O (configuration not stated) returned CYP2C9 inhib -67, CYP2C9 act 1.7, CYP2C19 inhib 88* and CYP2C19 activ 0.1.
`COc1ccc(OC)c(CN2CCCC(CO)C2)c1` (configuration not stated) gave CYP2C9 inhib -8, CYP2C9 act 1.1, CYP2C19 inhib -10 and CYP2C19 activ 1.1.
Screening Cn1cnnc1SCC(=O)c1ccc2c(c1)CCCC2 returned CYP2C9 inhib -10, CYP2C9 act 1.1, CYP2C19 inhib 20 and CYP2C19 activ 0.8.
`CCOC(=O)c1ccc(NC(=O)CSc2nnc(-c3cccs3)n2CC)cc1` gave CYP2C9 inhib 13, CYP2C9 act 0.9, CYP2C19 inhib 13 and CYP2C19 activ 0.9.
Cc1ccsc1C(=O)OCc1nc2ccccc2c(=O)[nH]1 was read as CYP2C9 inhib 87*, CYP2C9 act 0.1, CYP2C19 inhib 72* and CYP2C19 activ 0.3.
For CCOc1ccc(Nc2nc(N3CCCCC3)nc(N3CCCCC3)n2)cc1 the results were CYP2C9 inhib 12, CYP2C9 act 0.9, CYP2C19 inhib -8 and CYP2C19 activ 1.1.
